Source: PubChem BioAssay
HCV inhibitor: qHTS Assay for Inhibitors of Hepatitis C Virus (HCV). Huh7.5.1 HCVcc-Cre infection, luciferase reporter, 44 h. Potency, µM (highest dose often 41.8 µM), for the others: at the highest dose activity change, negative = inhibition, usual class: inhibitors. hit rate 3.4% among 340,000. AID 651820, 2012; note: % is set by controls: 0 for no effect and ±100 for the full control effect
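Compounds are dispensed onto cells plated 4 h earlier at 1,000 per well, with HCVcc-Cre virus (about 0.5 moi) added next. Following 44 h of culture, luminescent signal is measured for 15 sec after 15 min with substrate at room temperature.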
AMA1-RON2 inh: qHTS for Inhibitors of AMA1-RON; Towards Development of Antimalarial Drug Lead: Primary Screen; AlphaScreen AMA1-biotinylated RON2 peptide binding; Potency, µM (titrated, usually from 58.2 µM), without a hit: at the top dose activity change, negative = inhibition, actives largely listed as inhibitors; hit rate 0.2% among 360,000;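 note: 0% = vehicle wells and -100% = peptide control; nearly all actives have a fitted effect of over 45% in size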
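AMA1 (3D7) with his tag at 25 nM final met compounds first, then biotinylated RON2 peptide at 25 nM; detection used donor plus acceptor beads, 10 µg/mL apiece, read by AlphaScreen after 30 min at room temperature.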
SARS PLP yeast: qHTS of Yeast-based Assay for SARS-CoV PLP; Potency, µM (series often up to 32.9 µM), inactives show at the top dose activity, positive = growth rescue, most hits filed as activators; S. cerevisiae expressing SARS-CoV PLpro, growth rescue; AID 485353, 2010; hit rate 0.19% among 330,000; calls by dose curve; note: 0% is about no effect; nearly all actives have a fitted effect of over 55% in size
Pf growth 96h: Primary qHTS for delayed death inhibitors of the malarial parasite plastid, 96 hour incubation; P. falciparum luciferase reporter growth, 96 h; Potency, µM (top dose mostly 28.7 µM), without a hit: at the top dose activity change, negative = inhibition, most hits filed as inhibitors; hit rate 6.9% among 320,000; AID 504834, 2011; note: % is set by controls: 0 for no effect and ±100 for the full control effect
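Two-generation exposure (96 h) targets delayed-death phenotype. Reporter parasites carrying integrated firefly luciferase, in red cells at 2% hematocrit and 0.05% parasitemia final, kept at 37 C, 5% CO2; luminescence loss indicates inhibition.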
Pf growth 48h: Primary qHTS for delayed death inhibitors of the malarial parasite plastid, 48 hour incubation; P. falciparum luciferase growth in erythrocytes, 48 h; Potency, µM (highest dose often 28.7 µM), for inactives: at the top dose activity change, negative = inhibition, hits mostly inhibitors; hit rate 5.9% among 310,000; note: % is set by controls: 0 for no effect and ±100 for the full control effect
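In quantitative HTS format, infected erythrocytes bearing luciferase-reporter parasites were treated for a single generation at 37 C. Luminescence after adding detection reagent served as the growth measure.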
NS1 function inh: qHTS Assay for Inhibitors of Influenza NS1 Protein Function; Potency, µM (doses to about 46.1 µM), without a hit: top-dose activity, positive = more growth; hit rate 0.4% among 270,000; calls by dose curve; note: actives are rising curves; nearly all actives have a fitted effect of over 50% in size
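In this qHTS, NS1 from influenza A is expressed in budding yeast, where it slows growth. Cells are switched from glucose to 2% galactose medium (pH 6.0, -URA), treated with compound, and growth recovery is read at OD600.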
* = called active by the depositor; [ ] = dose if it differs, or a comment. An excerpt weighted towards active compounds, which were near 12% of everything screened. Unless noted, calls come from the whole dose curve; as a rule, active = well fitted curve in the direction sought with a large enough effect; inconclusive = small, poorly fitted or top-dose-only effect, or another doubt; inactive = no such curve, though single readings can be large; an effect the other way counts as inactive or inconclusive. Potency is the fitted concentration of half-maximal effect.

What do the screens show for `CCN(CC(=O)Nc1ccccc1C(F)(F)F)C(=O)c1oc2ccc(OC)cc2c1C`?
HCV inhibitor: inconclusive; AMA1-RON2 inh: -10%; SARS PLP yeast: 2%; Pf growth 96h: inconclusive; Pf growth 48h: inconclusive

What do the screens show for `CCCCCCCc1c(O)nc(SCCN2CCOCC2)[nH]c1=O`?
HCV inhibitor: 15%; AMA1-RON2 inh: -1%; SARS PLP yeast: 1%; Pf growth 96h: 11%; Pf growth 48h: 11%; NS1 function inh: 1%

How did CCCNC(=O)c1ccc(N2CCC3(CC2)CC(c2cccc(Br)c2)=NO3)c(N)c1 do in these assays?
HCV inhibitor: inconclusive; AMA1-RON2 inh: inconclusive; SARS PLP yeast: -24%; Pf growth 96h: inconclusive; Pf growth 48h: 12µM*

How did CC(=O)NC1=NN(C(C)=O)C(C)(c2cccs2)S1 (stereo unspecified) do in these assays?
HCV inhibitor: 3%; AMA1-RON2 inh: 9%; SARS PLP yeast: 13%; Pf growth 96h: 10µM*; Pf growth 48h: 28%; NS1 function inh: 4%

Results for CCOC(=O)c1sc(NC(=O)CN2C(=O)NC3(CCC(C)CC3)C2=O)c(C(=O)OCC)c1C (stereo unspecified) ?
HCV inhibitor: -6%; AMA1-RON2 inh: 0%; SARS PLP yeast: 15%; Pf growth 96h: -7%; Pf growth 48h: inconclusive

Results for Cc1ccc(-c2cc(C(F)(F)F)n3nc(C(=O)NCCCn4ccnc4)cc3n2)cc1C ?
HCV inhibitor: 5µM*; AMA1-RON2 inh: 3%; SARS PLP yeast: -4%; Pf growth 96h: inconclusive; Pf growth 48h: inconclusive; NS1 function inh: -3%

What do the screens show for `COc1cccc(C(NC(C)=O)c2nc(-c3cccc4cccnc34)cs2)c1` (stereo unspecified)?
AMA1-RON2 inh: 2%

How did Cc1ccc(N(C(=O)CNC(=O)c2ccco2)C(C(=O)NC2CCCC2)c2cccnc2)c(C)c1 (stereo unspecified) do in these assays?
HCV inhibitor: 7%; AMA1-RON2 inh: -10%; SARS PLP yeast: 2%; Pf growth 96h: -3%; Pf growth 48h: -22%; NS1 function inh: 4%

Results for COc1ccc(/C=C2\N=C(c3ccccc3)NNC2=O)cc1 ?
HCV inhibitor: 3%; AMA1-RON2 inh: -9%; SARS PLP yeast: -1%; Pf growth 96h: 0%; Pf growth 48h: -3%; NS1 function inh: -1%

How did CC1Cc2ccccc2N1S(=O)(=O)c1ccc2c(c1)n(C)c(=O)c(=O)n2C (stereo unspecified) do in these assays?
HCV inhibitor: 13%; AMA1-RON2 inh: 19%; SARS PLP yeast: 2%; Pf growth 96h: inconclusive; Pf growth 48h: 9.3µM*; NS1 function inh: 2%

What do the screens show for `CN(C)S(=O)(=O)c1ccc(N2CCCC2)c(C(=O)NCC2CCCCC2)c1`?
HCV inhibitor: 8.9µM*; AMA1-RON2 inh: 3%; SARS PLP yeast: 0%; Pf growth 96h: inconclusive; Pf growth 48h: 9.3µM*

Results for O=c1oc2ccccc2cc1-c1ccccc1 ?
HCV inhibitor: 1%; AMA1-RON2 inh: 19%; SARS PLP yeast: -1%; Pf growth 96h: -6%; Pf growth 48h: 49%; NS1 function inh: -8%

What do the screens show for `CCN1CCCC1CN(Cc1cc2ccc(C)cc2[nH]c1=O)C(=S)Nc1ccc(OC)cc1OC` (stereo unspecified)?
HCV inhibitor: inconclusive; AMA1-RON2 inh: -7%; SARS PLP yeast: -10%; Pf growth 96h: 19%; Pf growth 48h: inconclusive; NS1 function inh: 20%

What do the screens show for `Cc1cccc(C)c1OCc1cc(C(=O)NCc2ccc(Cl)s2)no1`?
HCV inhibitor: -12%; AMA1-RON2 inh: 12%; SARS PLP yeast: 0%; Pf growth 96h: 10µM*; Pf growth 48h: 15%; NS1 function inh: -2%

How did Fc1cccc(CSc2nc3ncccc3[nH]2)c1 do in these assays?
HCV inhibitor: -19%; AMA1-RON2 inh: -4%; SARS PLP yeast: -14%; Pf growth 96h: 12µM*; Pf growth 48h: inconclusive; NS1 function inh: 6%

How did COc1ccc(N(CC(=O)Nc2cc(C)ccc2C)S(=O)(=O)c2ccccc2[N+](=O)[O-])c(OC)c1 do in these assays?
HCV inhibitor: -20%; AMA1-RON2 inh: 6%; SARS PLP yeast: -2%; Pf growth 96h: 38%; Pf growth 48h: 2.9µM*; NS1 function inh: 15%

Results for COc1ccc2c(c1)C(C)=CC(C)(C)N2S(=O)(=O)c1ccc(NC(C)=O)cc1 ?
HCV inhibitor: 6%; AMA1-RON2 inh: 3%; SARS PLP yeast: -1%; Pf growth 96h: -4%; Pf growth 48h: inconclusive; NS1 function inh: -5%

What do the screens show for `CCOc1ccccc1NC(=O)C1CCCN1C(=O)OCc1ccccc1` (stereo unspecified)?
HCV inhibitor: inconclusive; AMA1-RON2 inh: 12%; SARS PLP yeast: 1%; Pf growth 96h: 9.3µM*; Pf growth 48h: -27%; NS1 function inh: -11%

What do the screens show for `COc1ccc(CN(C(=O)c2cccs2)C(C(=O)NC2CCCCC2)c2ccc3ncccc3c2)cc1` (stereo unspecified)?
HCV inhibitor: -8%; AMA1-RON2 inh: -5%; SARS PLP yeast: -23%; Pf growth 96h: 10µM*; Pf growth 48h: inconclusive; NS1 function inh: -30%

What do the screens show for `COc1ccc(/C=N/NC(=O)c2ccccc2O)cc1Cn1cc(Cl)cn1`?
HCV inhibitor: 22%; AMA1-RON2 inh: 32%; SARS PLP yeast: 2%; Pf growth 96h: 0%; Pf growth 48h: 47%; NS1 function inh: 12%

What do the screens show for `COc1cc2c(cc1NC(=O)CSc1nc3ccccc3[nH]1)oc1ccccc12`?
HCV inhibitor: 8.9µM*; AMA1-RON2 inh: -2%; SARS PLP yeast: -20%; Pf growth 96h: inconclusive; Pf growth 48h: inconclusive; NS1 function inh: 10%

What do the screens show for `COc1ccc(-c2nn(C)c(=O)c3ccccc23)cc1NC(=O)Cn1nc(C)c2ccccc2c1=O`?
HCV inhibitor: inconclusive; AMA1-RON2 inh: 0%; SARS PLP yeast: -4%; Pf growth 96h: 8%; Pf growth 48h: 10µM*; NS1 function inh: -6%

What do the screens show for `Cc1cc(C)c2nc(NC(=O)c3ccc(OCC4CCCO4)cc3)sc2c1` (stereo unspecified)?
HCV inhibitor: inconclusive; AMA1-RON2 inh: -5%; SARS PLP yeast: -3%; Pf growth 96h: inconclusive; Pf growth 48h: 107%; NS1 function inh: -2%

What do the screens show for `COc1ccc(CCNC(=O)c2cc(S(=O)(=O)N3CCCCCC3)ccc2OC)cc1OC`?
HCV inhibitor: inconclusive; AMA1-RON2 inh: -6%; SARS PLP yeast: 1%; Pf growth 96h: 13µM*; Pf growth 48h: inconclusive

Results for COc1ccc(CN(C)C(=O)c2cccc(NC(=O)CC3SC(N4CCCCC4)=NC3=O)c2)c(OC)c1 (stereo unspecified) ?
HCV inhibitor: 8.9µM*; AMA1-RON2 inh: 5%

How did CC(=O)c1c(C)[nH]c(C(=O)CSc2ccc(F)cc2)c1C do in these assays?
HCV inhibitor: 13µM*; AMA1-RON2 inh: -2%; SARS PLP yeast: 0%; Pf growth 96h: 117%; Pf growth 48h: 91%; NS1 function inh: -1%
